Measured values from PubChem BioAssay (NCI).
About 79,000 compounds went through this panel and 15% of them were active in at least one assay; those are over-represented in the sample as a whole. A number with no mark means an inactive call. Calls of active or inactive are those of the source. No stated cut-off is given here; in the data, active means growth inhibition above about 70%; inactive means the rest.

What was measured:
[1] = NCI Yeast Anticancer Drug Screen. Data for the rad50 strain (AID 155);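 further: 0% = growth of vehicle-only cultures of the same strain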; conditions: S. cerevisiae rad50 strain growth inhibition; at 50.0 µM; stronger effect = higher value
Summary of the method: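 A DNA repair-deficient yeast mutant serves as the test organism; compound-induced growth inhibition is calculated against vehicle-treated cells.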

[2] = NCI Yeast Anticancer Drug Screen. Data for the mec2-1 strain (AID 157); conditions: S. cerevisiae mec2-1 strain, at 50.0 µM, stronger effect = higher value
Summary of the method: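 Cells of the genetically defined mec2-1 yeast strain are incubated with test compound. Inhibition of growth is calculated against vehicle-treated controls.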

[3] = NCI Yeast Anticancer Drug Screen. Data for the sgs1 mgt1 strain (AID 161);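 further: 0% = growth of cultures given vehicle only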; conditions: S. cerevisiae sgs1 mgt1 strain, at 50.0 µM, stronger effect = higher value
Summary of the method: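 Genetically altered yeast, compound exposure, growth inhibition relative to vehicle.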

[4] = NCI Yeast Anticancer Drug Screen. Data for the cln2 rad14 strain (AID 165);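 further: 0% = growth equal to vehicle treated cultures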; conditions: S. cerevisiae cln2 rad14 strain, at 50.0 µM, stronger effect = higher value
Summary of the method: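 The screen exposed genetically defined yeast (cln2 rad14) to test compounds and scored growth inhibition relative to vehicle-treated controls.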

[5] = NCI Yeast Anticancer Drug Screen. Data for the bub3 strain (AID 167); conditions: S. cerevisiae bub3 mutant strain, at 50.0 µM, stronger effect = higher value
Summary of the method: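 Inhibition values come from growth of compound-treated mutant yeast normalised to vehicle-treated controls.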

[6] = NCI Yeast Anticancer Drug Screen. Data for the mlh1 rad18 strain (AID 175); conditions: S. cerevisiae mlh1 rad18 strain growth inhibition; at 50.0 µM; stronger effect = higher value
Summary of the method: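 Compound-treated yeast growth, normalised to vehicle controls. Strain bears defined DNA repair mutations.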

Row | Structure (SMILES) | growth inhibition [1] | growth inhibition [2] | growth inhibition [3] | growth inhibition [4] | growth inhibition [5] | growth inhibition [6]
1 | O=C1CCCC2=C1C(c1ccccc1)/C(=N/O)O2 (stereo not given) | 14.6% | -11.2% | -4.45% | -12.1% | 8% | 16.1%
2 | O=C1OC(=O)C2C3C=CC(C4C=C(C5CC5)C43)C12 (stereo not given) | 9.8% | -4.05% | -4.1% | -22.9% | -5.5% | 5.2%
3 | Cc1c(NC(=O)Nc2c(Cl)cccc2Cl)c(=O)n(-c2ccccc2)n1C | -42.8% | -36.3% | -15.5% | -10.2% | -29.9% | -39.9%
4 | CCCCCCCC(=O)N(CCCCC)CCCCC | 66.5% | 77.2% (active) | 77.2% (active) | 74% (active) | 66.5% | 66.5%
5 | CCC[N+]1=C/c2ccccc2OC(=O)/C=C\1[O-] | -36.9% | -11.3% | -14.1% | -8.95% | 5.8% | -1.1%
6 | C(#[C][Sn]([c]1ccccc1)([c]1ccccc1)[c]1ccccc1)c1ccccc1 | 98.3% (active) | 95.5% (active) | 97.8% (active) | 98.5% (active) | 98.8% (active) | 98.6% (active)
7 | O=c1c(Cl)c(Cl)cnn1CCc1ccncc1 | 2.2% | -4.05% | -19.6% | 11.4% | -7.3% | -2.65%
8 | Clc1c2c(nc3ccccc13)CCCC2 | 19.3% | 50.9% | 49.4% | -37% | 7.65% | 8.05%
9 | COC1(OC)c2no[n+]([O-])c2C(OC)(OC)c2c1no[n+]2[O-] | -11.7% | -4.8% | -6.35% | 19.1% | 20.6% | -4.35%
10 | Cc1ccc(NC(=O)c2ccccc2)cc1 | 3.75% | 4.7% | -2.55% | -16% | 2.05% | -0.3%
11 | O=c1[nH]c(CCCc2ccccc2)c(Br)c(=O)[nH]1 | -1.5% | -7.65% | 3.35% | -4.35% | 15.1% | 24.4%
12 | CCOC(=O)C(=C/C=C/NCCc1c[nH]c2ccccc12)C(=O)OCC | -23.1% | -44.5% | -20.8% | -10.2% | -15.2% | -26.2%
13 | CNC(=O)c1ccccc1CC(O)c1ccccc1 (stereo not given) | -7.95% | 0.65% | 4.75% | 6.75% | 0.9% | 8.95%
14 | O=C(NC(Cc1ccccc1)C(=O)NNc1ccccc1Cl)OCc1ccccc1 (stereo not given) | 92.4% (active) | 86.3% (active) | 94.7% (active) | 55.5% | 80% (active) | 89.5% (active)
15 | CCOC1NC(/N=C/c2ccc(OC)cc2)=C(C#N)C1C#N (stereo not given) | -29.2% | -6.7% | -49.5% | 12.4% | -28.1% | -35%
16 | CC(=O)Nc1cc2c3c(c1)CCCN3CCC2 | -24.4% | -14.8% | -38.2% | 25.9% | 27.6% | -3.6%
17 | NC(=S)NNc1ccccc1 | 0.2% | -5.8% | -0.05% | -6.7% | -2.6% | -5.3%
18 | CCCOC(=O)C(OC(=O)c1ccccc1)C(OC(=O)c1ccccc1)C(=O)OCCC (stereo not given) | -0.65% | 0.1% | -8% | -10.9% | 5.05% | -3.7%
19 | CC1(C)C(=O)N2c3ccccc3C3(CC(N4C(=O)c5ccccc5C4=O)C(=O)O3)C2N1C(=O)OCc1ccccc1 (stereo not given) | 26.1% | 13.8% | 9.35% | 15.2% | 14.1% | -13.1%
20 | CC(c1ccccc1)C(O)S(=O)(=O)O (stereo not given) | 6.95% | 3.7% | 7.35% | -5.05% | 17.3% | -0.35%
21 | N#CCCC(CC#N)N1CCN(C(CC#N)CCC#N)CC1 (stereo not given) | -33.5% | -48.9% | -11.8% | -6.3% | -13.1% | -19.4%
22 | C[N+](C)(C)CC(=O)N/N=C(/Cc1nc2ccc([N+](=O)[O-])cc2[nH]c1=O)C(=O)Nc1cc(C(F)(F)F)ccc1Cl | -13.2% | 3.7% | 3.35% | 8.55% | -5.4% | 16.2%
23 | N#CC1(C#N)C(CCl)C1(C#N)C#N | 2.85% | -6.95% | -1.15% | -15.2% | -4% | -8.6%

Row | Structure (SMILES) | growth inhibition [1] | growth inhibition [2] | growth inhibition [3] | growth inhibition [4] | growth inhibition [5] | growth inhibition [6]
24 | CCOC1CN(C(=O)ON)N1C(=O)ON (stereo not given) | 4.8% | -12.6% | -10.4% | -33.2% | -22.4% | 4.85%
25 | CC1OC(O)CC(NC(=O)C(F)(F)F)C1O (stereo not given) | 3.6% | -4.35% | 9.65% | -21.9% | -1.1% | -0.1%
26 | CCc1ccc(C(=O)O)cc1S(=O)(=O)Cl | 7.2% | 13.4% | -12.6% | -9.4% | 2.55% | 1.45%
27 | CCc1ccc(NS(=O)(=O)c2ccc3ccccc3c2)cc1 | 96% (active) | 97.5% (active) | 96.9% (active) | 94.6% (active) | 96.5% (active) | 96.4% (active)
28 | O=C1/C(=C/c2cccc3ccccc23)Cc2ccccc21 | -6.55% | -25.6% | -11.6% | -5.65% | 18.1% | 7.7%
29 | CNC1C(O)C(OC2C(N)CC(N)C(OC3OC(CN)=CCC3N)C2O)OCC1(C)O (stereo not given) | -17.3% | -43.3% | -34.1% | -15.6% | -25.8% | -5.15%
30 | COC(=O)C1C(C(=O)OC)C2N(c3ccccc3)C=NN2C1C(=O)c1ccccc1 (stereo not given) | -62.2% | -10.2% | -16% | -3.65% | 5.05% | -4.65%
31 | COc1cc(N=Nc2ccccc2)cc(/C=N\NC(=S)Nc2cccc(C)c2)c1O | 35.2% | 19.9% | 29.8% | 24.9% | -8.15% | 39.7%
32 | C[N+]1(C)CCC(c2ccccc2)(c2ccccc2)/C(=C2/C(=O)C(c3ccccc3)(c3ccccc3)CC[N+]2(C)C)C1 | -4.55% | -7.9% | 0.75% | 35% | -32% | -20.8%
33 | Brc1cccc(Br)n1 | -6.45% | -6.15% | -7.55% | 7.4% | 2.1% | 4.05%
34 | C=CCOC(=O)NC(CCC(=O)OC)C(=O)O (stereo not given) | -0.5% | -2.1% | -6.25% | -9.3% | -2.45% | -0.2%
35 | CCN(CC)c1cccc2c1C1(O)CCC3(CC21)OCCCCO3 (stereo not given) | -33% | -21.6% | -57.3% | -1.65% | -45% | -28.9%
36 | COc1ccc2c(c1)CCC1C2CCC2(C)C(=O)C(n3cnc4c(=S)nc[nH]c43)CC12 (stereo not given) | 42.3% | 24.4% | 50% | 34.5% | 14.2% | 51.8%
37 | CC(C)/C=C(\C#N)C(=O)O | -3.2% | -13.5% | -1.2% | -0.8% | -2.65% | 1.3%
38 | NC(=O)O/N=C/c1ccc(Cl)cc1 | 2.8% | -16.8% | -13.1% | 10.3% | 17.1% | 9.8%
39 | C/C=C(\C)CCC(C)(O)CC (stereo not given) | 2.2% | -15.6% | 7.45% | 3% | -22.4% | 14.1%
40 | CCOC(=O)Cc1nnc2n(-c3ccccc3)c(=O)c3ccccc3n12 | -23.6% | -15.3% | -21.7% | 11.8% | -21.9% | -74.2%
41 | O=C1NC(=O)/C(=C/CCCO)N1 | 2.85% | -5.3% | -10.4% | -8.95% | -0.25% | -6.6%
42 | O[C@]12c3ccccc3C1CCCCC2N1CCOCC1 (stereo not given in full) | -15.8% | -41% | -61% | -8.45% | -24.1% | -35.4%
43 | COc1cc(C(=O)C/C(CCC(=O)Nc2ccc(Cl)cc2Cl)=N/NC(=O)C(N)=O)ccc1O | -12.8% | -2.45% | -34.8% | 22.4% | -1.45% | -20.4%
44 | COc1cccc2c1[C@]1(O)C(O)CCCC21 (stereo not given in full) | -43.6% | -6.6% | -60.6% | 5.95% | -31.9% | -35.7%
45 | O=C(Nc1cccc(C(=O)Nc2ccc(S(=O)(=O)O)c3cc(S(=O)(=O)O)cc(S(=O)(=O)O)c23)c1)Nc1cccc(C(=O)Nc2cccc3c(S(=O)(=O)O)c(S(=O)(=O)O)cc(S(=O)(=O)O)c23)c1 | -0.25% | 7.2% | 0.65% | 47.9% | 12.9% | 13.7%
